Pf growth 48h: inhibits P. falciparum growth in the first generation, 48 h; P. falciparum luciferase growth in erythrocytes, 48 h; hit rate 5.9% among 310,000; Potency, µM (top dose mostly 28.7 µM), without a hit: at the top dose activity change, negative = inhibition, hits mostly inhibitors; note: potency is the fitted concentration of half-maximal effect
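In quantitative HTS format, infected erythrocytes bearing luciferase-reporter parasites were treated for a single generation at 37 C. Luminescence after adding detection reagent served as the growth measure.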
Pf growth 96h: P. falciparum growth inhibition at 96 hours | P. falciparum luciferase reporter growth, 96 h | Potency, µM (series often up to 28.7 µM), for inactives: at the highest dose activity change, negative = inhibition, usual class: inhibitors | hit rate 6.9% among 320,000; note: potency is the fitted concentration of half-maximal effect
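Parasite growth measured via integrated firefly luciferase reporter in P. falciparum. Infected erythrocytes at 2% hematocrit, 0.05% parasitemia final were treated 96 hours at 37 C under 5% CO2, and luminescence was read.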
HCMV inh: human cytomegalovirus inhibition | HFF cells, HCMV-luciferase reporter, 72 h; active compounds read low | activity change, negative = inhibition, % at 57.5 µM | hit rate 4.5% among 410,000 | AID 1259415; in the data active = activity change below about -60%; inconclusive = no clear call, values can overlap the other calls; inactive = above about -39%
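Inhibition of viral replication was scored as loss of reporter luminescence in HFFs infected with HCMV-luciferase (MOI 1 PFU/cell) for 72 h; compounds tested at 2 doses, normalized to buffer and Salinomycin controls.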
Marburg entry inh: Marburg virus entry inhibition | Marburg virus pseudotyped entry inhibition, cell reporter | hit rate 1.8% among 300,000 | AID 540276 | Potency, µM (top dose mostly 37.8 µM), for the others: top-dose activity change, negative = inhibition, most hits filed as inhibitors; calls by dose curve; tested in HEK293 cells; note: potency is the fitted concentration of half-maximal effect
HCV inhibitor: inhibitors of hepatitis C virus infection; Huh7.5.1 HCVcc-Cre infection, luciferase reporter, 44 h; Potency, µM (highest dose often 41.8 µM), without a hit: top-dose activity change, negative = inhibition, most hits filed as inhibitors; hit rate 3.4% among 340,000; AID 651820; note: potency is the fitted concentration of half-maximal effect
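1,000 cells/well; 4 h culture; + compound; + HCVcc-Cre (~0.5 moi); 44 h; luciferase substrate, RT 15 min; read 15 sec.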
LASV entry inh: blocks Lassa virus binding to or entry into cells; Lassa virus pseudotype entry inhibition, cell reporter; hit rate 1.2% among 300,000; Potency, µM (top dose mostly 37.9 µM), for inactives: top-dose activity change, negative = inhibition, usual class: inhibitors; calls by dose curve; tested in HEK293 cells; note: potency is the fitted concentration of half-maximal effect; nearly all actives have a fitted effect of over 50% in size
* = called active by the depositor; ? = inconclusive; · = no result shown; ! = not active in a repeat; [ ] = another dose, or the depositor's remark. Sampled rows, rich in hits. Any-hit rate of the full collection: about 14%. Unless noted, calls come from the whole dose curve; as a rule, active = well fitted inhibition curve with a large enough effect; inconclusive = small, poorly fitted or top-dose-only effect, or another doubt; inactive = no such curve, though single readings can be large or run the other way. % is set by controls: 0 for no effect and ±100 for the full control effect.

SMILES	Pf growth 48h	Pf growth 96h	HCMV inh	Marburg entry inh	HCV inhibitor	LASV entry inh
OC[C@@H]1CN(Cc2cccs2)C[C@H](n2cnc3c(N4CCCC4)ncnc32)O1	·	·	40.7	·	·	·
CCOC(=O)Nc1ccc(N2CCOCC2)c(S(=O)(=O)Nc2ccc(Cl)cc2)c1	·	·	27.6	10µM*	?	?
Cc1ccc(CSCC(=O)N2CCN(c3ccc(F)cc3)CC2)cc1	26.4%	22.7%	-66.5*!	-9.1%	1.6%	?
Cc1nc2ccccc2n1/N=C/c1ccc([N+](=O)[O-])s1	4.15µM*	4.15µM*	-81.8*	?	4.47µM*	?
CC1CCCC(NC(=O)c2ccc3c(c2)N(Cc2ccccc2)C(=O)CS3=O)C1C (stereo not given)	16.5µM*	10.4µM*	3.8	6.5%	10.5%	·
CC(C)(C)c1ccc(C(=O)Nc2ccc3nc(SCC(=O)N4CCCC4)sc3c2)cc1	·	·	-96.7*	?	·	?
CCOc1cccc(CC(=O)N2CCc3c([nH]c4ccccc34)C2c2ccc(Cl)cc2)c1OCC (stereo not given)	·	·	-1.9	·	·	?
O=C(Nc1cc(Oc2ccc(Cl)cc2)cc([N+](=O)[O-])c1)c1ccco1	?	94.6%	-2.7	?	10µM*	-6.4%
COc1ccc(S(=O)(=O)Nc2cccc(-c3ccc(N4CCCC4)nn3)c2)c(OC)c1	·	·	-5.1	·	·	-5.8%[46.1 µM]
CCOc1ccccc1C1CC(=O)NC(C)=C1C(=O)OC1CCCCCC1 (stereo not given)	·	·	-32.6	?	·	-24.0%[46.1 µM]
Cc1cccc2cc(CN(CCN3CCCC3)C(=O)NC3CCCCC3)c(=O)[nH]c12	4.65µM*	?	20.5	-13.9%	-11.5%	16.1%
COc1ccc(/C=C/CN2CCCC(CCC(=O)NCc3ccc(F)c(F)c3)C2)cc1 (stereo not given)	13.1µM*	2.4%	-21.4	7.94µM*	?	0.4%
CCOc1ccccc1NC(=O)c1c(C)cc(C)nc1SCC(=O)c1cccc(OC)c1	·	·	-19.2	?	·	-27.6%[46.1 µM]
Cc1ccc(-c2csc3nc[nH]c(=S)c23)cc1C	?	10.4µM*	?	-3.6%	?	?
O=C1CN(C(=O)/C=C/c2ccc(Cl)cc2Cl)CCN1	341.8%	68.5%	13.2	?	-1.4%	1.9%[46.1 µM]
Cc1c(-c2ccccc2)c(=O)oc2c(CN3CCOCC3)c(O)ccc12	·	·	-3.7	·	·	-8.1%[46.1 µM]
CCN(CC)S(=O)(=O)c1ccc(N2CCOCC2)c(NC(=O)C2CCCC2)c1	?	11.7µM*	-9.8	17.4%	?	-4.7%
COc1ccc2c(C)c(CC(=O)NCc3ccc(C)cc3)c(=O)oc2c1OC	·	·	17.0	-11.0%[46.1 µM]	·	19.5%[46.1 µM]
CC1(C(=O)Nc2ccc3ccccc3c2)CCC(=O)N1C1CC1 (stereo not given)	·	·	36.4	·	·	·
O=[N+]([O-])c1ccc(/C=N/n2c(CO)nc3ccccc32)s1	4.65µM*	?	-68.9*	?	10µM*	-0.4%
COc1ccc(C(C)=O)cc1Cn1c(C)c(C(=O)NCc2ccc3c(c2)OCO3)sc1=O	·	·	22.6	·	·	·
CCOc1ccc(CCNC(=O)c2cccc(N3CCCC3=O)c2)cc1OCC	·	·	-79.4*	-13.0%	-13.8%	-9.8%
COc1ccc(OC)c(CN2C(=O)c3ccccc3C2c2nnnn2-c2c(C)cccc2C)c1 (stereo not given)	·	·	-37.0	·	·	·
Cc1csc(=Nc2cccnc2)n1Cc1ccco1	-8.5%	?	-33.9	22.0%[46.1 µM]	0.562µM*	?
COc1ccc(Cl)cc1NC(=O)CNC(c1ccccc1)c1ccccc1	?	1.65µM*	16.6	?	?	2.51µM*
COCCN1C[C@@H](CO)O[C@@H](n2cnc3c(NC4CCCC4)ncnc32)C1	·	·	-36.9	·	·	·
Cc1ccccc1Cn1cc(NS(=O)(=O)c2cn(C)nc2C)cn1	3.7%	21.1%	-60.2*	·	15.5%	·
CCC(CC)C(C(=O)NCc1ccccc1)N1CCN(c2cccc(C)c2C)CC1 (stereo not given)	·	·	15.7	·	·	·
CCc1cccc(NC(=O)CSc2nc3ccsc3c(=O)n2CC)c1	·	·	-39.0	?	·	?
Cc1cc(NC(=O)c2ccc3c(c2)C(=O)N(C)C3=O)no1	·	2.94µM*	28.0	6.7%	10.9%	2.3%

Bioassay records as filed in PubChem BioAssay.
